Measurements published in PubChem BioAssay (NCI).
This is part of a sample that, as a whole, favours compounds with a hit. Of some 83,000 tested, about 20% had one in any assay.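 Treatment: one concentration, 48 hours, 96-well format. Scoring: percent growth, with anything below 10 considered active.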 Values without a mark were called inactive. Activity calls are given as the source filed them.

These compounds were tested on HS 578T breast (assay: NCI-60 one-dose screen, 48 h (100 = growth as untreated, 0 = no growth, -100 = all killed)). Details: 10 µM.
Compound `S=c1sc2ccccc2n1CN1CCCCC1` has a growth of 100%.
`CSc1[nH]c(=O)ncc1F` was tested, and the growth was 103%.
`COc1ccc(-c2cc(-c3cc(-c4ccc(OC)cc4)nc(N)n3)nc(N)n2)cc1` gave a growth of 96.4%.
`COc1ccccc1NC(=O)C1=C(C)NC(C)=C(C(=O)Nc2ccccc2OC)C1c1cccc([N+](=O)[O-])c1` gave a growth of 60.9%.
In the case of `C=CCNc1nnc(C)s1`, the growth was 101%.
In the case of `COC(=O)C(C)Oc1ccc(OC#N)cc1` (centres undefined), the growth was 90.1%.
`CCc1nn(Cc2ccccc2)c2nc(C)c(CCc3ccccc3)c(Cl)c12` was tested, and the growth was 92.2%.
`c1c(-c2cc(C3CC3)[nH]n2)n[nH]c1C1CC1` gave a growth of 101%.
For `CC(=O)Nc1cccc(Cl)c1C`, the growth was 92.9%.
`CC(=O)C1CCCCC1` was tested, and the growth was 104%.
`CCOC(=O)/C(C#N)=C/c1cccc(C)c1` gave a growth of 107%.
Work on `CC(C(=O)O)(C1CCCCC1)C1(O)CCCCC1` (centres undefined) yielded a growth of 119%.
In the case of `O=C(OCC(O)C1OC(c2ccccc2)OC(COC(=O)c2ccccc2)C1O)c1ccccc1` (centres undefined), the growth was 116%.
`O=C(O)c1ccc(S(=O)(=O)O)cc1` gave a growth of 87.6%.
In the case of `OC1CCCc2ccccc21` (centres undefined), the growth was 96.8%.
With `CCCCCCCCCCCCCC(=O)Oc1ccc[nH]c1=O` the growth was 98.1%.
Compound `COc1cc2c(cc1OC)[C@H](C(=O)O)[C@@H](c1ccc(OC(C)C)c(OC)c1)N(C)C2=O` has a growth of 89.3%.
`COC(=O)Nc1nc2ccc(C(=O)c3ccc(F)cc3)cc2[nH]1` was tested, and the growth was -5.44% (active).
`Nc1ccccc1SC(CC(=O)c1ccccc1)c1c(Cl)cccc1Cl` (centres undefined) gave a growth of 84.9%.
